Screening results (PubChem)
Cycloheximide cs: counter-screen for Shiga toxin inhibitors: cycloheximide protein synthesis inhibition | cell reporter, cycloheximide protein synthesis inhibition counterscreen | max response, % | 300,000 tested, 12% active; in the data active means max response mostly above about 13%, no sharp cut-off; inactive means mostly below about 14%; further: read at 38.3 µM for the half of the compounds with a filed dose; 0% is about no effect
Shiga toxin inh: Shiga toxin inhibition | Vero cells, Shiga toxin protein synthesis inhibition reporter | inhibition, % at 38.7 µM | 290,000 tested, 9.2% active; in the data active means inhibition mostly above about 28%, no sharp cut-off; inactive means mostly below about 43%; further: 0% is about no effect
Pf growth 48h: P. falciparum growth inhibition at 48 hours (one generation) | P. falciparum luciferase growth in erythrocytes, 48 h | Potency, µM (top dose mostly 28.7 µM), for inactives: at the top dose activity change, negative = inhibition, actives largely listed as inhibitors | 310,000 tested, 5.9% active | AID 504832; further: potency means the concentration at half of the fitted maximal effect; on the % scale 0 is the no-effect control and ±100 the full control effect
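Luciferase-expressing parasites in RBCs, 2% Hct / 0.1% parasitemia final; RPMI 1640 + 0.5% Albumax; 37 C, 5% CO2, one generation; luminescence read-out, lower signal = inhibition.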
NS1 inh: influenza NS1 inhibition; Potency, µM (doses to about 46.1 µM), without a hit: at the highest dose activity, positive = more growth; 270,000 tested, 0.4% active; AID 2326; calls by dose curve; further: potency means the concentration at half of the fitted maximal effect; actives are rising curves; nearly all actives have a fitted effect of over 50% in size
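Recovery from NS1-induced slow growth read by OD600 in budding yeast switched to galactose assay medium (pH 6.0, -URA) at 1:100 dilution. Compound 23 nl per well; the matching strain lacking NS1 serves as control.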
Pf growth 96h: inhibits malaria parasite growth, 96 h. P. falciparum luciferase reporter growth, 96 h. Potency, µM (series often up to 28.7 µM), for inactives: at the highest dose activity change, negative = inhibition, hits mostly inhibitors. 320,000 tested, 6.9% active. AID 504834; further: potency means the concentration at half of the fitted maximal effect; on the % scale 0 is the no-effect control and ±100 the full control effect
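Luminescence readout: decreased luciferase signal marks inhibited growth of reporter-expressing P. falciparum in infected red cells (2% hematocrit, 0.05% parasitemia final), exposed to compound two generations (96 h, 37 C, 5% CO2).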
Giardia FBPA inh: inhibitors of Giardia lamblia fructose-1,6-bisphosphate aldolase; A8B2U2; 290,000 tested, 0.71% active; AID 2451; purified Giardia FBPA; Potency, µM (top dose mostly 59.6 µM), for the others: top-dose activity, negative = inhibition, hits mostly inhibitors; further: potency means the concentration at half of the fitted maximal effect; on the % scale 0 is the no-effect control and ±100 the full control effect; nearly all actives have a fitted effect of over 55% in size
Target sequence (A8B2U2 whole entry, looked up): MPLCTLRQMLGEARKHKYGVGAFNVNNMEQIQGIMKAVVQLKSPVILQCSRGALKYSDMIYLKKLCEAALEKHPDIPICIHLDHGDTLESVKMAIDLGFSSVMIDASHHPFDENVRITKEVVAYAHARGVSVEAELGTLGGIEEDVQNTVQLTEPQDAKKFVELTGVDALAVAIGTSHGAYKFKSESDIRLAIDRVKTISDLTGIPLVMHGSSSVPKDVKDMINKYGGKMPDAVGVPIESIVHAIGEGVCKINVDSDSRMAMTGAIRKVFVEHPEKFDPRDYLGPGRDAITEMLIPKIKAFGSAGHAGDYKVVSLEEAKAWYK
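40 nM FBPA preincubated 10 min at RT with compound (up to 57.5 uM final), then substrate plus GAPDH/TPI/NAD/arsenate coupling and diaphorase/resazurin added. Fluorescence read after 20 min at RT, 525/598 nm.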
* = called active by the depositor; ? = inconclusive; · = no result given; [ ] = remark or other dose. Hits are enriched below; roughly 21% of the tested compounds scored in any of these assays. Unless noted, the call rests on the fitted dose curve; in most records, active means well fitted curve in the direction sought with a large enough effect; inconclusive means small, poorly fitted or top-dose-only effect, or another doubt; inactive means no such curve, though single readings can be large; an effect the other way counts as inactive or inconclusive.

SMILES	Cycloheximide cs	Shiga toxin inh	Pf growth 48h	NS1 inh	Pf growth 96h	Giardia FBPA inh
Cc1onc(-c2ccccc2)c1C(=O)NC(=S)NNC(=O)c1ccncc1	-3.4	-4.5	?	-3.9%	10.4µM*	?
COc1ccc(Cl)cc1NC(=O)C(C)OC(=O)c1ccc(NS(=O)(=O)c2ccc3[nH]c(=O)[nH]c3c2)cc1 (stereo not given)	-3.0	-12.1	-12.2%	?	?	5.8%
CCOc1ccc(N(CC(=O)NCc2cccnc2)S(=O)(=O)c2ccc(F)cc2)cc1	-1.8	-2.3	-15.2%	7.7%	31.1%	·
CCN(CC)S(=O)(=O)c1cccc(N=Nc2sc(N)nc2C)c1	-4.3	-7.5	-10.0%[0.00184 µM]	5.3%	11.7µM*	12.1%
COCCN(CCOC)S(=O)(=O)c1ccc(C(=O)Nc2nc(C)c(C(C)=O)s2)cc1	1.3	-6.0	0.5%	0.6%	?	13.2%
CSc1ccc(NC(=O)NCc2cccnc2)cc1	27.7*	39.0*	26.9%	3.9%	32.6%	6.1%
O=C1C=C(Nc2ccc(O)cc2)C(=O)c2ccccc21	44.4*	68.0*	97.9%	-33.9%	-103.9%	?
Cc1ccc(NC(=O)c2nc(S(=O)(=O)Cc3ccccc3C)ncc2Cl)cc1C	37.2*	39.0*	31.4%	-6.4%	?	-6.0%
CCOC(=O)c1c(-c2ccc(OC)cc2)csc1NC(=O)CNCc1ccco1	4.9	-13.8	?	19.8%	-8.7%	?
CCNc1nc(CSc2ccccc2)nc2sc(C)c(C)c12	-0.1	-8.0	?	-18.0%	?	-1.0%
CCCS(=O)(=O)c1nc(S(=O)(=O)c2ccc(C)cc2)c(N2CCCC2)s1	1.0	-11.0	11.7µM*	3.6%	·	1.3%
O=[N+]([O-])c1cc(C(F)(F)F)ccc1NCCc1c[nH]c2ccccc12	10.4*	53.8*	-6.9%	13.3%	9.8%	-8.8%
CC(=O)N[C@@H](Cc1c[nH]c2ccccc12)C(=O)NC1CCCc2ccccc21 (stereo not given in full)	1.4	17.6	?	7.8%	-24.2%	-1.4%
O=C(O)CC(c1cccc([N+](=O)[O-])c1)N1Cc2ccccc2C1=O (stereo not given)	-1.2	7.4	12.8%	2.3%	-4.0%	2.5%
CC(=O)O[C@H]1CC2(C)[C@@H](C[C@@H](O)[C@H]3[C@@]4(C)CC[C@@H](O)[C@@H](C)[C@@H]4CC[C@@]32C)C1=C(CCC=C(C)C)C(=O)O (stereo not given in full)	·	·	·	?	·	-2.0%
Cn1c(NCc2cccc(Br)c2)nc2ccccc21	13.0*	25.7*	-11.9%	-15.0%	-4.0%	-0.6%
COc1ccc(NC(=O)CSc2nccn2Cc2ccccc2)c(OC)c1	12.2	17.2	-8.4%	-25.5%	-5.9%	·
CC1CN(/C=C/C=O)C(C)CC1OC(=O)c1ccccc1 (stereo not given)	-2.7	-12.3	-16.2%	0.9%	?	-2.7%
Cc1onc(-c2ccccc2)c1C(=O)NNC(=S)NC(=O)c1ccc2c(c1)OCO2	46.5*	90.5*	103.3%	-42.8%	86.6%	?
O=C(CCCN1C(=O)c2ccccc2C1=O)Nc1cccc(S(=O)(=O)NC2=NCCC2)c1	-0.3	-6.1	?	3.7%	-7.7%	3.1%
O=C(CSc1nnc(-c2ccco2)c(-c2ccco2)n1)Nc1ccccc1	31.5*	27.1	1.7%	?	1.4%	?
CC1CCCN(C(=O)CSc2nnc(-c3c[nH]c4ccccc34)o2)C1 (stereo not given)	34.7*	71.6	·	-14.7%	?	3.9%
CCN(CC)S(=O)(=O)c1cccc(-c2cn3cccnc3n2)c1	-1.5	-4.8	4.15µM*	2.2%	14.7µM*	3.0%
CC(C(=O)N1c2ccccc2CC1C)N1CCN(S(=O)(=O)c2ccccc2F)CC1 (stereo not given)	·	·	13.1µM*	·	?	·
COC(=O)c1ccc(C(=O)OC)c(NC(=O)C2CCCO2)c1 (stereo not given)	-2.5	9.9	?	-12.6%	0.0%	1.1%
SMILES	Cycloheximide cs	Shiga toxin inh	Pf growth 48h	NS1 inh	Pf growth 96h	Giardia FBPA inh
CNC(=O)CCc1nc(-c2ccc(C(C)(C)C)cc2)no1	41.2*	57.3	193.4%	-7.9%	?	-0.6%
Cn1cc(C(=O)NCCN2CCN(c3cccc(Cl)c3)CC2)c2c3ccccc3n(C)c2c1=O	-2.5	5.1	1.04µM*	-42.4%	?	-2.3%
CC[C@@H]1/C=C(\C)C[C@H](C)C[C@H](OC)[C@H]2O[C@@](O)(C(=O)C(=O)N3CCCC[C@H]3C(=O)O[C@H](/C(C)=C/[C@@H]3CC[C@@H](O)[C@H](OC)C3)[C@H](C)[C@@H](O)CC1=O)[C@H](C)C[C@@H]2OC	-3.7	-12.2	·	·	·	-7.1%
CCOc1ccc(OCCOC(=O)CN(C)S(=O)(=O)c2ccc(NC(C)=O)cc2)cc1	·	·	?	·	32.0%	·
CCCOC(=O)c1ccc(Oc2cn[nH]c2-c2ccc(OC)cc2O)cc1	-4.4	-4.3	10.4µM*	-83.8%	?	0.1%
Nc1cc(S(=O)(=O)N2CCOCC2)ccc1Oc1cccc(Br)c1	·	·	4.7%	·	19.8%	·
CCN(CC)C(=O)OCCc1cc2ccccc2c(=O)o1	·	·	-0.8%	·	?	·
COc1cc(-c2ccc3sc(-c4ccsc4)c(C#CCO)c3c2)cc(OC)c1OC	·	·	11.7µM*	·	?	·
O=C(Nc1ccc(-c2nc3ccccc3[nH]2)cc1)C1CCCO1 (stereo not given)	11.8	18.5	78.8%	0.0%	4.5%	-2.2%
Cc1ccc(-c2nc(NCc3ccco3)n(S(C)(=O)=O)n2)cc1	-1.8	-8.0	19.6%	·	?	-7.3%
CS(=O)(=O)c1nc(S(=O)(=O)c2ccc(Cl)cc2)c(N2CCN(CCO)CC2)s1	-0.8	10.4	-10.0%	1.3%	?	·
CC(=O)Nc1cccc(C(=O)/C=C/c2ccc(C)cc2)c1	17.3*	12.3	0.0%	-17.0%	?	-2.3%
CCn1c(=O)cc(SCC(=O)NCCCN2CCN(c3ccccc3F)CC2)c2ccccc21	15.3	-6.3	11.7µM*	3.1%	?	0.6%
COc1cccc(NC(=O)CN(C)C(=O)CCSc2ccc(C)cc2)c1	·	·	10.4µM*	·	-12.3%	·
CCOc1ccc(NC(=O)CN2C(=O)NC(C)(c3ccc(OC(F)F)cc3)C2=O)cc1 (stereo not given)	-2.6	23.4	1.04µM*	-4.2%	?	-5.7%
COc1ccc(C(C(=O)NC2CCCCC2)N(Cc2cccs2)C(=O)Cc2c[nH]c3ccccc23)cc1OC (stereo not given)	7.6	1.5	9.28µM*	17.8%	?	1.2%
COc1ccc2c(c1)CCc1c-2n[nH]c1C(=O)O	1.2	2.3	14.7%	1.2%	?	5.9%
Cc1ccc(/C=N/NC(=O)Cc2c(F)cccc2Cl)s1	54.4*	78.6*	-14.7%	-8.0%	294.1%	7.1%
O=S(=O)(Nc1ccc(Cl)cn1)c1ccccc1	-4.2	-14.4	-3.7%	-2.5%	18.7%	3.2%
O=C(Nc1nc2ccccc2[nH]1)c1cccs1	37.4*	75.0*	373.5%	·	0.465µM*	-7.4%
Cc1cc2c(cc1S(=O)(=O)Nc1ccc(C(C)C)cc1)OCCN2C	·	·	?	·	11.7µM*	·
N#CC[C@H](c1ccccc1)N1CCN(Cc2ccccc2)CCC1=O	1.7	-8.0	6.6%	-4.8%	?	-4.8%
ON=C1c2cc(OCCN3CCCCC3)ccc2-c2ccc(OCCN3CCCCC3)cc21	10.2	14.2	1.65µM*	-11.1%	1.47µM*	-11.5%
CCCOC(=O)NC(CC)COC(=O)Nc1cccc(C)c1C (stereo not given)	7.4	24.8	6.4%	-4.2%	9.28µM*	0.0%
COc1ccccc1C(=O)NNC(=S)Nc1ccccc1	16.8	27.7	-1.5%	-1.6%	-7.8%	3.7%
CCC(CC)C(=O)Nc1cccc(-c2ccc3nncn3n2)c1	-4.6	-5.5	3.7%	8.8%	3.3%	-5.9%
